The results in this text go back to ChEMBL document CHEMBL1961873, “Compounds: GSK PKIS; Assays: Nanosyn kinase panel” (2012).

The target in test [1] is Sphingosine kinase 1 (Homo sapiens) (UniProt Q9NYA1). The following applies: at 1 µM.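 Further: mean SPHK1 inhibition value reported from the GSK PKIS kinase panel screen.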
Test [2] concerns the target T1, Sphingosine kinase 2 (Homo sapiens) (UniProt Q9NRA0).
T1 sequence (whole entry): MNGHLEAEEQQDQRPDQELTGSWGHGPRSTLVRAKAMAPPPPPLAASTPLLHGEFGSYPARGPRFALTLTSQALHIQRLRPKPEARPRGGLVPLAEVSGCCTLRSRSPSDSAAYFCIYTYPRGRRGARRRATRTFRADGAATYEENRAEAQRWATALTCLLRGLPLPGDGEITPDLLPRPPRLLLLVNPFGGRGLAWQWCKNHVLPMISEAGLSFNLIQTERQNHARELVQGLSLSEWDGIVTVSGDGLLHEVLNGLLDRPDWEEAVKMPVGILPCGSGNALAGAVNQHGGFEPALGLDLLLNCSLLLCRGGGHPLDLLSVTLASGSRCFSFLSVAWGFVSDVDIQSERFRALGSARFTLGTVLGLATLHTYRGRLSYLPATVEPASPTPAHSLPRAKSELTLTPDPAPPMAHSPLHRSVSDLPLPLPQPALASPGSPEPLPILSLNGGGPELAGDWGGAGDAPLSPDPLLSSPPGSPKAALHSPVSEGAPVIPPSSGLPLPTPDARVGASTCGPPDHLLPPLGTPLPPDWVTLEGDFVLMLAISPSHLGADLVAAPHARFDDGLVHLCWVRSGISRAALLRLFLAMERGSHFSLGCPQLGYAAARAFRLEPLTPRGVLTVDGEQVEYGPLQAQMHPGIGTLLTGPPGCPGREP
The following applies: at 0.1 µM.

In test [3] the target is T1, Sphingosine kinase 2 (Homo sapiens). As to conditions: at 1 µM.
Test [4] concerns the target Casein kinase II subunit alpha (Homo sapiens) (UniProt P68400). The following applies: at 0.1 µM.
Test [5] shares this target. The following applies: at 1 µM.
For test [6], the target named is T2, Inhibitor of nuclear factor kappa-B kinase subunit alpha (Homo sapiens) (UniProt O15111).
T2 sequence (whole entry): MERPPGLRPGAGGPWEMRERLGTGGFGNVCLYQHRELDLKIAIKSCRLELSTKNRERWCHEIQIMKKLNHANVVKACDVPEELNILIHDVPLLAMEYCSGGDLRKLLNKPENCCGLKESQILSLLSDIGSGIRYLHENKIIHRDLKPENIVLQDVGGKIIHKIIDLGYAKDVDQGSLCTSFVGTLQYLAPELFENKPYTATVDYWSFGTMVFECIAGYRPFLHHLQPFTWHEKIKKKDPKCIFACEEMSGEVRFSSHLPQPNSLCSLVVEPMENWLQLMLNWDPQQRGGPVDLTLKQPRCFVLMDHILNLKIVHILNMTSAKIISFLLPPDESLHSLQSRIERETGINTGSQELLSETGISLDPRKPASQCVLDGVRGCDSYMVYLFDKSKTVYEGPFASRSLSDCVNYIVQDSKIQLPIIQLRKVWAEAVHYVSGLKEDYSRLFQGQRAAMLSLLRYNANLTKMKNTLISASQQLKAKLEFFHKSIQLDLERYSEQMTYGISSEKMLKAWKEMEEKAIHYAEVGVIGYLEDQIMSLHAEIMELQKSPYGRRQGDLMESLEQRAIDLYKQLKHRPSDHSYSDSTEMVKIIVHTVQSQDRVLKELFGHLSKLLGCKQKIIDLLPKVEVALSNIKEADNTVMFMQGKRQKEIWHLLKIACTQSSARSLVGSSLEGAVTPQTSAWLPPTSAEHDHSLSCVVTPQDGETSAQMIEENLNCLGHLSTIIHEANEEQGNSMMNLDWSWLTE
As to conditions: at 0.1 µM.

Test [7] has as its target T2, Inhibitor of nuclear factor kappa-B kinase subunit alpha (Homo sapiens). As to conditions: at 1 µM.
Test [8] deals with T3, Inhibitor of nuclear factor kappa-B kinase subunit beta (Homo sapiens) (UniProt O14920).
T3 sequence (whole entry): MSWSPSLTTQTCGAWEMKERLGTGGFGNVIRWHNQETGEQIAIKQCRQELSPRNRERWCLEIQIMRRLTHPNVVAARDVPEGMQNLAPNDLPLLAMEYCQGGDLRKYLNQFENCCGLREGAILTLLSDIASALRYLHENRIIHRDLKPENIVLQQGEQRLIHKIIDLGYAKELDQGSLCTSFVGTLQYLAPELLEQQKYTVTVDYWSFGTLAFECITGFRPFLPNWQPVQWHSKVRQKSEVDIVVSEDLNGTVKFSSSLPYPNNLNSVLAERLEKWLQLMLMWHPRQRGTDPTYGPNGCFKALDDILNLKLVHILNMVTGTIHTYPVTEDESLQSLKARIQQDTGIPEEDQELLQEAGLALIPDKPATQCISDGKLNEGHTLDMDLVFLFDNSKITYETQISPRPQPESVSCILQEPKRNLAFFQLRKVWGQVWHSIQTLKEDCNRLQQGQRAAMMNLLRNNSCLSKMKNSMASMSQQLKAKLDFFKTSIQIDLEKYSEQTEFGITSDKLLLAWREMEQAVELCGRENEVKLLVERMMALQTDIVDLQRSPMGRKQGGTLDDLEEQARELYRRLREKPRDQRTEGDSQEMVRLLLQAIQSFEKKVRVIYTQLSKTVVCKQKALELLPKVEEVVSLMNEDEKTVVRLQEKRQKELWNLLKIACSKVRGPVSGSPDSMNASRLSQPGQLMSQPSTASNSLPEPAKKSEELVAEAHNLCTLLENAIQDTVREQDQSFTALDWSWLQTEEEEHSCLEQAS
The following applies: at 0.1 µM.

The target of test [9] is T3, Inhibitor of nuclear factor kappa-B kinase subunit beta (Homo sapiens). The following applies: at 1 µM.
For test [10], the target named is T4, Inhibitor of nuclear factor kappa-B kinase subunit epsilon (Homo sapiens) (UniProt Q14164).
T4 sequence (whole entry): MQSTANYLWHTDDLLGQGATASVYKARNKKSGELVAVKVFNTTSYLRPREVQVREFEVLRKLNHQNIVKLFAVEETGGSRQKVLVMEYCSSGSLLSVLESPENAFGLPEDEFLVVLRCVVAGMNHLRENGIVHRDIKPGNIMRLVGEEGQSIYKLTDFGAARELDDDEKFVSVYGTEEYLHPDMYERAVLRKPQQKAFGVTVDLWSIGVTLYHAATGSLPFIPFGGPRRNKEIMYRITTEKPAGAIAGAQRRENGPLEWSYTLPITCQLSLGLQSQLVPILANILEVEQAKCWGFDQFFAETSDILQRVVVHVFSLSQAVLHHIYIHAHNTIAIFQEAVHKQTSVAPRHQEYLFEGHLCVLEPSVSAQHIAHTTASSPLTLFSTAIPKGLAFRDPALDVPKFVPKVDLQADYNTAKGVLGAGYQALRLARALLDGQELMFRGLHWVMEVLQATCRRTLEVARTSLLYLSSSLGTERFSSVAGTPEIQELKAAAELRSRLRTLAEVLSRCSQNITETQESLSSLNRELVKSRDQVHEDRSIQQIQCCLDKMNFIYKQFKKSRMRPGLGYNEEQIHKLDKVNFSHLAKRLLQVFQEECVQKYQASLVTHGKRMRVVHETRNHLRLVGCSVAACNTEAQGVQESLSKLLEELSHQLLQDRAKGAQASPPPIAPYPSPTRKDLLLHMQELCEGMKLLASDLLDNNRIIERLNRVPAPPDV
The following applies: at 0.1 µM.

For test [11], the target named is T4, Inhibitor of nuclear factor kappa-B kinase subunit epsilon (Homo sapiens). As to conditions: at 1 µM.
In test [12] the target is T5, Serine/threonine-protein kinase Nek1 (Homo sapiens) (UniProt Q96PY6).
T5 sequence (whole entry): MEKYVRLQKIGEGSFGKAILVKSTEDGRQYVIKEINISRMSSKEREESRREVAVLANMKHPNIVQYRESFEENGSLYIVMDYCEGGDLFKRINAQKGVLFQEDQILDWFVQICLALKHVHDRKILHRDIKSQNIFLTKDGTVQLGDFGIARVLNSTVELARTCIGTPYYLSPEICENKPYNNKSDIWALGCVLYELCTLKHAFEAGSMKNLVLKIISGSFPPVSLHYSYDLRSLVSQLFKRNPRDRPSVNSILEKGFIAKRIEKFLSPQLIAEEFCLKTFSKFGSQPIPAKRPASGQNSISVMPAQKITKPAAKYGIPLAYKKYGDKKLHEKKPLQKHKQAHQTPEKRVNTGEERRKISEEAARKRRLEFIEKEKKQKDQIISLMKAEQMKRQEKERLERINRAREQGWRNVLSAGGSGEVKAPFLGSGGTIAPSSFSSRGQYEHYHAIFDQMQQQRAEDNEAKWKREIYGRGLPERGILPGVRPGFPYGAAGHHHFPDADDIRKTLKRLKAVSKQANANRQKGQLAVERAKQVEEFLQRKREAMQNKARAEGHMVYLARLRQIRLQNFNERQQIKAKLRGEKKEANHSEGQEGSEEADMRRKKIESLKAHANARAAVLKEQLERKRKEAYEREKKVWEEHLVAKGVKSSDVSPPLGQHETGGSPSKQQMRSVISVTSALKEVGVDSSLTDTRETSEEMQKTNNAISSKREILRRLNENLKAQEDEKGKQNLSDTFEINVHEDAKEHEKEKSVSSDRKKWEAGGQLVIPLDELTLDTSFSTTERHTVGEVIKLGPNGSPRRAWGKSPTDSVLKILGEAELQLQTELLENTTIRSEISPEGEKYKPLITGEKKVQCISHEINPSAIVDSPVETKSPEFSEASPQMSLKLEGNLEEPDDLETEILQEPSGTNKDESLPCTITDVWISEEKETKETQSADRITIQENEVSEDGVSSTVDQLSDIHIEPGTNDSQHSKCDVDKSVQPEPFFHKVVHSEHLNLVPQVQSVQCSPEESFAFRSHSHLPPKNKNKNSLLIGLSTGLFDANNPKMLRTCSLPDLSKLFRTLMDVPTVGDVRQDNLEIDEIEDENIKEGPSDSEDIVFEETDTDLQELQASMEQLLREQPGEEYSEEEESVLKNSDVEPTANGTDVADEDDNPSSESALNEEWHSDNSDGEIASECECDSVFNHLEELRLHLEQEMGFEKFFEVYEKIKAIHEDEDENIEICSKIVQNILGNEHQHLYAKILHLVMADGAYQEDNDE
As to conditions: at 0.1 µM.

Test [13] addresses T5, Serine/threonine-protein kinase Nek1 (Homo sapiens). The following applies: at 1 µM.
The target in test [14] is T6, Serine/threonine-protein kinase Nek2 (Homo sapiens) (UniProt P51955).
T6 sequence (whole entry): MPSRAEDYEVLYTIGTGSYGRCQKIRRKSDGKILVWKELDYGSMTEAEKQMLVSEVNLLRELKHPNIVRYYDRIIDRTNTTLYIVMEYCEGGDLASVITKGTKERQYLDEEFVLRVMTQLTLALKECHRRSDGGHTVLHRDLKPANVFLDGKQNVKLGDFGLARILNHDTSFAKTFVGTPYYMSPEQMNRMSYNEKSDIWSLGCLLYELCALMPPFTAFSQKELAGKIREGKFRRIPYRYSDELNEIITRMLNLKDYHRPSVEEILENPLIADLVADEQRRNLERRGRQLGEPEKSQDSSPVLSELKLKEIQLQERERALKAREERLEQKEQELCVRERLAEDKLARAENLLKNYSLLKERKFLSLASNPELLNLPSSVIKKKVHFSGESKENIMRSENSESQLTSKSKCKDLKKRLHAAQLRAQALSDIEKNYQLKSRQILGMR
As to conditions: at 0.1 µM.

Test [15] addresses T6, Serine/threonine-protein kinase Nek2 (Homo sapiens). The following applies: at 1 µM.
The target of test [16] is Serine/threonine-protein kinase Nek6 (Homo sapiens) (UniProt Q9HC98). As to conditions: at 0.1 µM.
For test [17] the target is unchanged. The following applies: at 1 µM.
Test [18] deals with Serine/threonine-protein kinase Nek7 (Homo sapiens) (UniProt Q8TDX7). As to conditions: at 0.1 µM.
Test [19] shares this target. As to conditions: at 1 µM.
The target of test [20] is T7, Serine/threonine-protein kinase Nek9 (Homo sapiens) (UniProt Q8TD19).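 Further: reported value is the mean percent inhibition of NEK9.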
T7 sequence (whole entry): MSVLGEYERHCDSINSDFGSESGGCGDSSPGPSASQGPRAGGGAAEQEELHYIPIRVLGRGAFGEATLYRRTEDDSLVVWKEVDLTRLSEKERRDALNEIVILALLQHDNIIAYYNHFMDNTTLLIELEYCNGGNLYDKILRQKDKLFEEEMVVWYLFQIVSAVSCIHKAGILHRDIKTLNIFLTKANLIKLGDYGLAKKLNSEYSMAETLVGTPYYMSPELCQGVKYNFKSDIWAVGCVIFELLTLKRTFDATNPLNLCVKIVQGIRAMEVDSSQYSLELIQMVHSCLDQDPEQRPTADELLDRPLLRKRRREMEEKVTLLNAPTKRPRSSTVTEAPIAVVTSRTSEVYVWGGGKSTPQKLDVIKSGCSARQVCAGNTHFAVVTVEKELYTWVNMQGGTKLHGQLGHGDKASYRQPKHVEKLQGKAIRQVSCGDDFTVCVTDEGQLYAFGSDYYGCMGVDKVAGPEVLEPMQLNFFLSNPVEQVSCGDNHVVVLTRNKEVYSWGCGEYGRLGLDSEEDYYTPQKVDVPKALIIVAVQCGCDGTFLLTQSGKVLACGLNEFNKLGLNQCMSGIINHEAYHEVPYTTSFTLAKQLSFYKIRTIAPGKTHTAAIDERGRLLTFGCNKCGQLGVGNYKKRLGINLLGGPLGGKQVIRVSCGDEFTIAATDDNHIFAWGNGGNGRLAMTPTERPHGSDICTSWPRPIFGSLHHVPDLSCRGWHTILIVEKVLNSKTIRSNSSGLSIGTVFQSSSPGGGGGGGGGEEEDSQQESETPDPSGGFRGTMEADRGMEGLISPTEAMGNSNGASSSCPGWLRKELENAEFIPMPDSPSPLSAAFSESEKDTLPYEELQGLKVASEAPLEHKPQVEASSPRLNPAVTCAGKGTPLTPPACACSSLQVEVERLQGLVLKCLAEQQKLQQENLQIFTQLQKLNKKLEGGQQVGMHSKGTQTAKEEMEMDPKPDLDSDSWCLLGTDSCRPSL
As to conditions: at 0.1 µM.

Chain of Serine/threonine-protein kinase Nek6 (Homo sapiens) (Q9HC98 whole entry): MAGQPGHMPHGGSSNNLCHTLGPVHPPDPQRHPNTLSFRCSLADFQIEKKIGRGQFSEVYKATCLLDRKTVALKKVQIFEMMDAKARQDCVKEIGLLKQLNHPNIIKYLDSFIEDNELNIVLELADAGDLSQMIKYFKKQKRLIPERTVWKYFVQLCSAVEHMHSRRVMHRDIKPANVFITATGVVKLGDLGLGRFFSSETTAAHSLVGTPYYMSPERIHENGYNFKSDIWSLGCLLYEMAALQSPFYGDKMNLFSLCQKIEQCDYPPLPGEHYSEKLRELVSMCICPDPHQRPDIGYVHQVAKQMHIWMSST
Chain of Casein kinase II subunit alpha (Homo sapiens) (P68400 whole entry, looked up): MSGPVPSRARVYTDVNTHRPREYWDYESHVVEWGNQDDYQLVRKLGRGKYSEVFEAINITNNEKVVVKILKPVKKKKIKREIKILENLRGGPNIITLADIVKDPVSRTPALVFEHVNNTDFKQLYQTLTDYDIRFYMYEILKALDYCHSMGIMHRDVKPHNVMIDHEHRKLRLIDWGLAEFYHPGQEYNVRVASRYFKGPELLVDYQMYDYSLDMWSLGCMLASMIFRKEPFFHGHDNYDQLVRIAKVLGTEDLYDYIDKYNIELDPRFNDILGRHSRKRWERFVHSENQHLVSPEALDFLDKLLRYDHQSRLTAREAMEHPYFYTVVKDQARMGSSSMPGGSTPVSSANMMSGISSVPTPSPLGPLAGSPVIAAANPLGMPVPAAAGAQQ
Chain of Serine/threonine-protein kinase Nek7 (Homo sapiens) (Q8TDX7 whole entry, looked up): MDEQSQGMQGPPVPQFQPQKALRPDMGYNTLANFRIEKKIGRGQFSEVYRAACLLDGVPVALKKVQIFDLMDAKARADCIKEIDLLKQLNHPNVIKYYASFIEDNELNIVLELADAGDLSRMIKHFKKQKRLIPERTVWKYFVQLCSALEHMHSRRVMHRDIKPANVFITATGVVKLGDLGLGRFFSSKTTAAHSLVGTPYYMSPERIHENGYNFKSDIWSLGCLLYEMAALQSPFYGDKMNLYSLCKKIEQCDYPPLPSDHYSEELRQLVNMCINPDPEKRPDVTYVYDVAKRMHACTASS
Chain of Sphingosine kinase 1 (Homo sapiens) (Q9NYA1 whole entry): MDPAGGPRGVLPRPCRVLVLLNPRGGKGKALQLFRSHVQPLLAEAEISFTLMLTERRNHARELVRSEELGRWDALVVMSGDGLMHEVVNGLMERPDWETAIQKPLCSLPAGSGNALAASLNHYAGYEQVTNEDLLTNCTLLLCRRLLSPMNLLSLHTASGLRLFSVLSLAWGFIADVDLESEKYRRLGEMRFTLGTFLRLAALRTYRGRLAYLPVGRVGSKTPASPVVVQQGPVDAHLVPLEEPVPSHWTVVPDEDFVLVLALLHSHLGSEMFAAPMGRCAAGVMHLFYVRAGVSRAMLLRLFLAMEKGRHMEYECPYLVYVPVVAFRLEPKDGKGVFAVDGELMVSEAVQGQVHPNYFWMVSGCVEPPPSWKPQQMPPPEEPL

As for `Fc1cccc(COc2ccc(Nc3ncncc3C#Cc3ccccc3)cc2Cl)c1`, the inhibition was -2.79% in test [1]; -1.37% in test [2]; 0.98% in test [3]; 4.56% in [4]; 11.3% in test [5]; 6.1% in test [6]. The inhibition in test [7] turned out to be 4.54%; in test [8] it was 8.5%; in test [9], 9.35%; in test [10], 7.72%; in test [11], 8.55%; in test [12], 3.31%. In addition, the inhibition in test [13] amounted to 4.09%; in test [14], 5.61%; in [15], 4.52%; in test [16], 1.91%; in test [17], 3.93%; in [18], 2.36%. In addition, the inhibition in test [19] worked out at 2.64%; in [20], 10.8%.
